# Assay results from paper PMC7826789 (International Journal of Molecular Sciences, 2021).
# What was measured:
# Conditions in all cases: Compound Concentration (nM):1000
# MAP4K2 = tested on: MAP4K2
# MAP4K3 = tested on: MAP4K3
# MAP4K4 = tested on: MAP4K4
# MAP4K5 = tested on: MAP4K5
# MAPKAPK2 = tested on: MAPKAPK2
# MAPKAPK5 = tested on: MAPKAPK5
# MARK1 = tested on: MARK1
# MARK2 = tested on: MARK2
# MARK3 = tested on: MARK3
# MARK4 = tested on: MARK4
# MAST1 = tested on: MAST1
# MEK1 = tested on: T1, MEK1
# T1 construct: gene MAP2K1
# MEK2 = tested on: T2, MEK2
# T2 construct: gene MAP2K2
# MEK3 = tested on: T3, MEK3
# T3 construct: gene MAP2K3
# MEK4 = tested on: T4, MEK4
# T4 construct: gene MAP2K4
# MEK5 = tested on: T5, MEK5
# T5 construct: gene MAP2K5
# MEK6 = tested on: T6, MEK6
# T6 construct: gene MAP2K6
# MELK = tested on: MELK
# MERTK = tested on: MERTK
# MET(M1250T) = tested on: MET(M1250T)
# 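Note: KINOMEscan scanMAX binding as percent activity remaining versus control; lower means stronger binding.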
SMILES,Percent Control (MAP4K2) [%],Percent Control (MAP4K3) [%],Percent Control (MAP4K4) [%],Percent Control (MAP4K5) [%],Percent Control (MAPKAPK2) [%],Percent Control (MAPKAPK5) [%],Percent Control (MARK1) [%],Percent Control (MARK2) [%],Percent Control (MARK3) [%],Percent Control (MARK4) [%],Percent Control (MAST1) [%],Percent Control (MEK1) [%],Percent Control (MEK2) [%],Percent Control (MEK3) [%],Percent Control (MEK4) [%],Percent Control (MEK5) [%],Percent Control (MEK6) [%],Percent Control (MELK) [%],Percent Control (MERTK) [%],Percent Control (MET(M1250T)) [%]
COc1cc2ncnc(Nc3ccc4c(cnn4Cc4ccccc4)c3)c2cc1OC.Cl [GW282449A],93,95,100,88,72,88,100,100,100,100,100,37,50,100,100,0,97,100,83,100
CC1=C(C(=O)Nc2ccc3[nH]ncc3c2)C(c2ccc3ccccc3c2)CC(=O)N1 (stereo not shown) [GSK270822A],100,90,79,93,97,96,91,95,100,76,87,79,74,69,82,70,92,100,100,32
CN(C)c1cc2c(Nc3ccc4c(cnn4Cc4ccccc4)c3)ncnc2cn1 [GW282974X],92,100,76,98,69,90,100,97,100,90,77,48,50,83,89,0,84,90,96,75
COc1ccc2c(-c3ccnc(Nc4cccc(OC(F)(F)F)c4)n3)cnn2n1 [GW810372X],94,100,100,100,100,100,100,100,100,82,56,100,100,30,82,72,78,96,100,100
COc1cc(/C=N/Nc2ncnc3[nH]ncc23)ccc1O [GW578748X],43,100,100,100,100,100,79,100,99,60,78,78,83,79,94,0.5,83,15,100,84
COc1cc(N2CCN(C(C)C)CC2)ccc1Nc1nc(Nc2ccc(F)cc2C(=O)NC[C@@H](O)CO)c2cc[nH]c2n1 [GSK1392956A],91,100,94,96,85,94,90,59,86,100,43,100,100,23,77,96,67,57,77,78
COc1ccc(COc2ccc(Cc3cnc(N)nc3N)cc2OC)cc1 [GW632580X],97,82,100,99,95,97,83,93,66,57,93,90,90,93,100,97,100,100,100,100
Cc1cc(O)cc(C)c1/C=C/c1cncc(C(N)=O)c1 [GW435821X],56,81,100,100,100,100,100,100,91,78,100,81,89,100,100,5.3,100,95,100,100
CN(C)CCNC(=O)Nc1ccc(N(C)c2ccnc(Nc3ccc(CS(C)(=O)=O)cc3)n2)cc1.Cl [GW830900A],80,69,66,77,100,93,84,67,55,100,57,86,77,58,75,1.9,100,56,91,22
CN1CCN(C(=O)c2ccc(NC(=O)Nc3ccc(N(C)c4ccnc(Nc5ccc(CS(C)(=O)=O)cc5)n4)cc3)cc2)CC1.Cl [GW830263A],43,25,33,32,100,84,44,84,43,92,61,33,40,14,6,0.1,82,81,56,2.2
NS(=O)(=O)c1ccc(N/N=C2\C(=O)Nc3ccc(-c4cnco4)cc32)cc1 [GW276655],80,85,62,84,100,100,44,85,100,68,75,91,92,52,84,70,72,97,60,63
CC(C)COC(=O)c1ccc2c(c1)/C(=C/Nc1ccc(S(N)(=O)=O)cc1)C(=O)N2 [GW416981X],76,95,86,87,100,100,100,73,93,81,100,95,92,68,100,21,83,6.4,100,92
NS(=O)(=O)c1ccc(Nc2ncc(-c3ccccc3)o2)cc1 [GW572399X],82,100,100,100,100,100,100,100,94,100,100,100,100,30,86,59,65,100,100,100
NS(=O)(=O)c1ccc(N/N=C2\C(=O)Nc3ccc(C(=O)NCCc4c[nH]cn4)cc32)cc1 [GW300660X],71,86,100,100,100,100,90,100,100,100,100,93,90,39,100,39,96,15,100,100
Nc1ncnc2occ(-c3ccc(NC(=O)Nc4cc(C(F)(F)F)ccc4F)cc3)c12 [GW770249X],27,29,56,11,100,100,83,94,71,94,100,98,100,100,100,21,100,53,1.4,49
O=C(Nc1n[nH]c2nc(-c3ccc(O)cc3)c(Br)cc12)C1CC1 [SB-725317],38,100,84,100,100,100,95,100,100,100,84,100,100,75,100,28,98,100,100,100
C[C@@H](Oc1cc(-n2cnc3ccc(OC4CCN(C)CC4)cc32)sc1C(N)=O)c1ccccc1Cl [GSK579289A],24,93,49,36,100,100,85,77,80,89,52,94,96,86,98,51,84,70,84,68
NS(=O)(=O)c1ccc(N/N=C2\C(=O)Nc3ccc(C(=O)NCc4ccncc4)cc32)cc1 [GW300657X],84,99,88,96,100,89,100,91,63,91,33,100,100,41,87,48,79,35,69,82
COc1ccc2cc(-c3c(-c4ccncc4)nc(-c4ccc(S(C)(=O)=O)cc4C)n3C)ccc2c1 [SB-633825],93,93,39,91,100,95,88,93,100,71,68,85,80,70,72,61,100,84,82,76
CCS(=O)(=O)c1ccc(OC)c(Nc2ncc(-c3cccc(F)c3)o2)c1 [GW621970X],91,100,100,100,92,94,96,100,100,92,93,93,92,76,100,4.1,82,86,67,100
